# Assay outcomes deposited in PubChem BioAssay by several laboratories.
# IEC-6 cytotox – counter-screen for KLF5 inhibitors: cytotoxicity in IEC-6 cells | IEC-6 cytotoxicity, luminescence viability | AID 1825 | inhibition, % at 5 µM | hit rate 0.78% among 290,000; in the data active = inhibition above about 22%
# BaF3 parental – counter-screen for JAK2V617F inhibitors: parental Ba/F3 viability inhibitors; CellTiter-Glo ATP luminescence; inhibition, % at 5.6 µM; hit rate 1.1% among 220,000;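 active = inhibition above a per-campaign cutoff, the mean inhibition of all tested compounds plus 3 SD, cut at about 27% in these data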
# aSyn UTR inh – MLPCN primary screen, SNCA 5' untranslated region; alpha-synuclein 5'UTR reporter, inhibitor activity; inhibition, % (tested at 7.5 µM); hit rate 0.82% among 300,000; in the data active = inhibition above about 60%;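 note: H4 neuroglioblastoma cells stably carrying SNCA 5'UTR luciferase fusion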
# KLF5 inh – kruppel-like factor 5 inhibition | inhibition, % at 5 µM | AID 1700 | hit rate 0.23% among 290,000 | DLD-1 KLF5 promoter-luciferase reporter, luminescence;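 active = inhibition above a per-plate limit of that plate's mean compound inhibition plus 3 SD, cut at about 60% in these data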;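 note: higher means less KLF5 promoter-driven luciferase light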
# Ba/F3 V617F tox – loss of viability in JAK2V617F-driven Ba/F3 cells; Ba/F3 EpoR-JAK2V617F viability, ATP luminescence; inhibition, % at 5.6 µM; hit rate 1.1% among 220,000;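 active = inhibition above the campaign mean plus 3 SD over all tested compounds, cut at about 24% in these data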;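 note: cytokine-independent growth of Ba/F3 cells driven by EpoR plus mutant JAK2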
# APP transl inh – APP translation inhibition; SH-SY5Y APP 5'UTR-luciferase reporter, luminescence; inhibition, % at 2 µM; hit rate 0.82% among 190,000; AID 1285;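 active = inhibition above a set limit, derived from the sample mean plus 3 SD, cut at about 45% in these data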
# A number is an active result; i = inactive; nt = no result given. A selection: hits, their analogues and other compounds. The true share with any hit is near 2.1%.
SMILES,IEC-6 cytotox,BaF3 parental,aSyn UTR inh,KLF5 inh,Ba/F3 V617F tox,APP transl inh
Cc1ccc2c(c1)N(C)/C(=C/c1cccc[n+]1CCO)S2,i,nt,i,i,nt,nt
O=C(NNC(=O)c1cc(C(F)(F)F)cc(C(F)(F)F)c1)c1ccc(Cl)cc1,i,62,i,i,i,nt
CCn1c2c(c(=N)c3ccccc31)CCC2,i,46,i,i,i,nt
Cc1ccc(C(=O)Nc2cccc(C(F)(F)F)c2)cc1NC(=O)c1cnnc2ccccc12,nt,nt,64,nt,nt,nt
Cc1n(CC(=O)c2ccc(F)cc2)c2ccccc2[n+]1C,i,27.8,i,i,i,i
CCCC1=[N+](CC)CCn2c(C)ccc21,i,64,i,i,61,i
CCCc1cc(C(=O)NC2CCCN(Cc3ccccc3F)C2)no1 (stereo unspecified),i,nt,i,i,nt,nt
COc1cc(C2C(C#N)=C(N)Oc3cc(O)ccc32)cc(OC)c1OC (stereo unspecified),i,i,i,i,i,94
Cc1ccc(S(=O)(=O)Nc2ccccc2-c2ccccc2NS(=O)(=O)c2ccc(C)cc2)cc1,i,i,i,i,i,i
CCC(=O)N(C1=C(NC(C)C)C(=O)c2ccccc2C1=O)C(C)C,i,i,i,i,i,i
Cc1ccc(-n2c(C)cc(C(=O)COc3cccnc3[N+](=O)[O-])c2C)cc1,i,i,64.1,i,i,i
COc1ccc(/C=N\NC(=O)COc2ccc(Cl)cc2Cl)c(C(=O)O)c1OC,i,i,i,i,i,i
N#CC1=C(N)Oc2cc(O)ccc2C1c1cccs1 (stereo unspecified),i,i,i,i,i,i
Fc1ccc(Nc2nc(N3CCOCC3)nc(N3CCOCC3)n2)cc1,i,nt,i,i,nt,nt
O=C(N/N=C/c1cc([N+](=O)[O-])ccc1Cl)c1cnccn1,i,i,81,i,i,i
CCOC(=O)c1c(C)nn(-c2ccc(NC(=O)/C=C/C(=O)O)cc2)c1C,i,i,92,i,i,nt
Cn1c(=O)c(Nc2ccc(O)cc2)c2c3c(cccc31)C(=O)c1ccccc1-2,i,i,i,i,i,i
COCCNC(=O)CN1CCC(NC(=O)c2ccco2)CC1,i,46,i,i,i,i
O=C(NC(=O)c1ccccc1)Nc1ccccc1,i,nt,72,i,nt,nt
CC[n+]1c(/C=C/N(C)c2ccccc2)oc2ccccc21,i,72,i,i,86,i
CC(=O)c1c(COC(=O)c2ccc(C)cc2)nc2ccccc2[n+]1[O-],i,51,i,i,i,nt
COc1ccc(N2CC(C(=O)Nc3ncccc3C)CC2=O)cc1 (stereo unspecified),i,101.2,i,i,i,i
Cc1ccc2[nH]c3c(N4CCCCCC4)ncnc3c2c1,i,48,i,i,46,i
CC1CCc2sc(C(=O)N=Nc3c(O)[nH]c4ccccc34)cc2C1 (stereo unspecified),i,i,i,i,i,i
COc1cccc2cc(CC(=O)c3ccc(C)cc3C)c(=O)oc12,i,nt,i,i,nt,nt
SMILES,IEC-6 cytotox,BaF3 parental,aSyn UTR inh,KLF5 inh,Ba/F3 V617F tox,APP transl inh
CC(C)C(=O)NC(c1cccc([N+](=O)[O-])c1)c1c(O)ccc2ccccc12 (stereo unspecified),i,i,i,i,i,i
Cc1cc(C)n(-c2nc(Nc3ccccc3C(F)(F)F)nc(-n3nc(C)cc3C)n2)n1,39,i,62,i,i,i
COC(=O)c1c(-c2ccc(C)cc2)csc1NC(=O)c1c(-c2ccccc2)noc1C,i,i,67.9,i,i,i
Cc1ccc(NC(=S)NNC(=S)Nc2ccc(C)cc2C)cc1,i,30,113,i,82,92
COc1cccc(C(=O)Cn2c(=N)n(C)c3ccccc32)c1,i,i,86,i,i,i
O[C@@H]1CN(Cc2ccc(-n3cccn3)cc2)CC[C@H]1N1CCN(c2ccccc2F)CC1,i,nt,i,i,nt,nt
Cc1ccc([N+](=O)[O-])c(C)[n+]1C,i,i,i,i,i,i
CCOc1cc(/C=N\NC(=O)c2ccc(NC(=O)C(C)(C)C)cc2)ccc1OC(=O)c1ccc(OC)cc1,i,i,i,i,i,94
Cc1ccc(-n2c(C)cc(/C=c3/sc4nc5ccccc5n4c3=O)c2C)cc1,i,i,67,i,i,i
Clc1ccc(CN2C3=NCCN3c3ccccc32)cc1,i,62.3,i,i,i,i
Cc1c(NC(=O)COC(=O)/C=C/c2ccc(Cl)cc2)c(=O)n(-c2ccccc2)n1C,i,i,i,i,i,i
CC(=NCc1cccc(Cl)c1)c1nc(-c2ccco2)oc1O,i,49.4,i,i,53.0,i
Cc1ccc(S(=O)(=O)NC(CC(=O)n2nc(C)cc2C)c2ccccc2)cc1 (stereo unspecified),i,i,i,i,i,i
CCOC(=O)c1c(C)nn(-c2ccc(NC(=O)c3c(C)noc3C)cc2)c1C,i,nt,i,i,nt,nt
COc1cc(C(=O)N/N=C(\c2ccccc2)c2ccccn2)cc(OC)c1OC,i,i,81.3,i,i,82.0
CCN(CC)CCSc1nnc2c3cc(C)ccc3n(Cc3ccccc3)c2n1,i,33,i,i,25,nt
CCOC(=O)Cc1ccc2sc(-c3ccccc3)nc2c1,i,i,i,i,i,i
COc1nc(Cl)cn(-c2ccc(C)cc2)c1=O,i,i,i,i,i,i
COc1ccc(/C=N/NC(=O)c2ccccc2Cl)cc1CSc1nc2ccccc2s1,i,i,i,i,i,i
CC1(C)CC(=O)C2=C(C1)NC1=C(C(=O)c3ccccc31)C2c1cc([N+](=O)[O-])ccc1O (stereo unspecified),i,i,i,i,i,nt
O=S(=O)(NCC1CCCO1)c1ccc(-c2ccc(S(=O)(=O)NCC3CCCO3)cc2)cc1 (stereo unspecified),i,80,i,i,52,i
CSc1nc2cc(C)nn2c(-c2ccccc2Cl)c1C#N,i,i,i,i,i,nt
CC(C)c1ccc2c(c1)C(N1CCNCC1)Cc1ccc(F)cc1S2 (stereo unspecified),nt,nt,75,nt,nt,nt
C=CC[N+]1(CC#Cc2ccccc2)CCCC1,i,56.1,i,i,46.0,i
COc1cccc(N/C(C)=C/C(=O)c2ccc(Br)cc2)c1,i,i,i,i,i,i
SMILES,IEC-6 cytotox,BaF3 parental,aSyn UTR inh,KLF5 inh,Ba/F3 V617F tox,APP transl inh
COc1ccc(NC(=O)c2ccc(NS(=O)(=O)c3c(C)noc3C)cc2)cc1OC,i,97,i,i,i,i
Cc1ccnc(NC(=O)c2cc(-c3ccc(Cl)s3)nc3ccccc23)c1,nt,nt,i,nt,nt,nt
Cn1c(CC(=O)Nc2ccccc2)nnc1SCC(=O)NC1CCCC1,i,nt,i,i,nt,nt
c1ccc(CCCNCC2COc3ccccc3O2)cc1 (stereo unspecified),i,i,i,i,i,72.9
O=C(Nc1nnc(SCc2ccc(F)cc2)s1)c1ccccn1,78,i,63,i,i,i
CCCCn1c(CN(C)Cc2ccccc2)nc2c1c(=O)n(C)c(=O)n2C,i,29,i,i,i,i
